These results are taken from PubChem BioAssay (NCI).

Holding throughout (experiment): NCI-60 one-dose screen, 48 h (100 = growth as untreated, 0 = no growth, -100 = all killed)
What all share (details): 10 µM unless noted

The test system of experiment [1] is HCT-15 colon.
Experiment [2] concerns HT29 colon.
The test system of experiment [3] is SNB-75 CNS.
The test system of experiment [4] is SNB-19 CNS.
Experiment [5] relates to U251 CNS.
The test system of experiment [6] is PC-3 prostate.
For experiment [7], the system named is SK-MEL-5 melanoma.
The subject of experiment [8] is UACC-62 melanoma.
Experiment [9] has as its system LOX IMVI melanoma.
Experiment [10] concerns SK-MEL-28 melanoma.
Experiment [11] has as its system SK-MEL-2 melanoma.
The subject of experiment [12] is EKVX NSCLC.
The test system of experiment [13] is SN12C renal.
Experiment [14] deals with UO-31 renal.
The test system of experiment [15] is TK-10 renal.
For experiment [16], the system named is ACHN renal.
Experiment [17] concerns CAKI-1 renal.
Experiment [18] relates to A498 renal.
Experiment [19] deals with MOLT-4 leukemia.
For experiment [20], the system named is CCRF-CEM leukemia.

This is part of a sample that, as a whole, favours compounds with a hit. Of some 83,000 tested, about 20% had one in any assay.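 Single-dose data. Exposure time 48 hours. Values below 10 considered active.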 Unmarked numbers belong to inactive results. The source made the active and inactive calls.

Turning to `N#Cc1cnc2ccc(-c3cnc4[nH]ncc4c3)cc2c1N1CCc2cc(F)c(Cl)cc21`, the growth in experiment [1] was 3.32% (active); in [2], 2.58% (active); in [3], -9.27% (active); in experiment [4], 14.2%; in [5], 20.5%; in experiment [6] it was 6.58% (active). Further, the growth in [7] is -37.2% (active); in [8], -18.5% (active); in experiment [9], -9.51% (active); in experiment [10], 31.3%; in experiment [11] it was -5.98% (active); in experiment [12], -1.26% (active). Further, the growth in [13] was 9.07% (active); in experiment [14], -8.85% (active); in experiment [15], 13.1%; in experiment [16], 12.5%; in experiment [17], 15.1%; in experiment [18] it was -53.7% (active). In addition, the growth in experiment [19] is 4.01% (active).

As to `NC(N)=Nc1ccc(Oc2cccc(NC(N)=Nc3ccc(Cl)c(C(F)(F)F)c3)c2)cc1`, the growth in [1] is 84.3%; in experiment [2], 46.7%; in experiment [3], 65%; in [4], 13.9%; in experiment [5], 23%; in experiment [6], 6.36% (active). The growth was 42% in [7]; 47.8% in experiment [8]; -26.5% (active) in experiment [9]; 70% in experiment [10]; 83% in experiment [11]; 64.4% in experiment [12]. Further, the growth in [13] is 31%; in experiment [14], 87%; in experiment [15], 74%; in [16], 87.8%; in experiment [18], 54%; in experiment [20], 61.8%. Also, the growth in experiment [19] was 51.9%.

`COc1cc2nc(Cl)nc(Nc3cccc(C4=Nc5c(N)nc(N)nc5NC(c5ccc(Br)cc5)C4)c3)c2cc1OC` (stereo unspecified): the growth was 7.34% (active) in experiment [1]; 19.8% in [2]; 84.3% in experiment [3]; 28.7% in experiment [4]; -46.5% (active) in experiment [5]; 64.7% in experiment [6]. In addition, the growth in experiment [7] was 75.5%; in experiment [8], 107%; in experiment [9] it was 27.6%; in [10], 99.1%; in experiment [11], 94.2%; in experiment [12], 97.1%. For the same compound, the growth in experiment [13] is 99%; in experiment [14] it was 92.9%; in experiment [15], 114%; in [16], 101%; in [18], 90.6%; in [20] it was 10.9%.

Turning to `Nc1ncc(-c2ccc3ncnc(N4CCc5cc(F)c(Cl)cc54)c3c2)cn1`, the growth in [1] is 18.2%; in experiment [2], 24.1%; in experiment [3], -32.2% (active); in [4] it was 43%; in [5], 45%; in [6] it was 10.5%. For the same compound, the growth was 29.2% in [7]; 22.2% in experiment [8]; 9.68% (active) in experiment [9]; 40.5% in experiment [10]; 17.1% in [11]; -9.64% (active) in experiment [12]. For the same compound, the growth was 17.9% in [13]; 7.96% (active) in [14]; -15% (active) in [15]; 13.4% in [16]; -9.07% (active) in experiment [17]; -80.7% (active) in experiment [18]. For the same compound, the growth in experiment [19] was -20.9% (active).

`O=C(O)c1ccc(-n2cc(CNc3cc(F)c(F)c(F)c3)c(-c3cccc(F)c3)n2)cc1`: the growth in [1] was 46.8%; in experiment [2] it was 106%; in [3], 106%; in [4] it was 97.4%; in experiment [5], 93.3%; in experiment [6], 79.1%. Also, the growth was 67.4% in [7]; 58.2% in experiment [8]; 104% in [9]; 83.2% in experiment [10]; 79.6% in [11]; 65.5% in experiment [12]. Further, the growth in [13] was 91.3%; in experiment [14], 77%; in [15], 128%; in experiment [16], 77.4%; in experiment [18] it was 99.4%; in experiment [20], 92.3%. In addition, in experiment [19], the growth is 79.8%.

As for `N/C(=N\C(N)=N\c1nc2ccccc2s1)c1ccc2ccccc2c1`, the growth is 69% in experiment [1]; 104% in [2]; 48.5% in [3]; 94.7% in experiment [4]; 47.9% in [5]; 50.6% in [6]. In addition, the growth in [7] is 97.4%; in [8], 93.4%; in experiment [9], -45.7% (active); in [10] it was 95.5%; in experiment [11], 97.7%; in experiment [12], 47.9%. In addition, the growth is 75.3% in [13]; 23.4% in experiment [14]; 126% in experiment [15]; 78.4% in experiment [16]; 36.4% in [17]; 96.9% in experiment [18]. For the same compound, the growth in experiment [19] was 60.6%.

Regarding `COc1cccc(/C=C(/C)c2ccc3cccc(OC)c3[o+]2)c1O`, the growth in experiment [1] was 98%; in experiment [2], 114%; in experiment [3] it was 92.4%; in experiment [4], 95.6%; in experiment [5], 108%; in [6] it was 87.3%. Further, the growth in experiment [7] is 102%; in experiment [8], 80.3%; in experiment [9], 127%; in experiment [10], 98.9%; in [11] it was 106%; in experiment [12], 89.6%. Moreover, the growth in experiment [13] is 97.3%; in [14], 88.8%; in [15], 116%; in [16], 95.4%; in experiment [18], 84%; in experiment [20], 104%. The growth in experiment [19] is 92%.

As to `CNc1ncc2cc(-c3ccc(-c4ncccc4F)cc3Cl)c(=O)n(CC3OCC(N)CO3)c2n1` (stereo unspecified), the growth is 87.5% in experiment [1]; 48.1% in [2]; 24% in [3]; 69% in [4]; 51.8% in [5]; 81.9% in [6]. Also, the growth in [7] was 82.6%; in experiment [8], 78.6%; in experiment [9], 32.3%; in [10] it was 92.9%; in [11], 93.5%; in experiment [12], 57.6%. Also, the growth in experiment [13] is 59.8%; in experiment [14] it was -12.3% (active); in experiment [15] it was 13.1%; in experiment [16], 40.9%; in [18], 6.43% (active); in experiment [20], 78.1%. For the same compound, the growth in experiment [19] is 57.8%.
